Here are results for eleven molecules from PMC5540273 (PLoS ONE, 2017).

One test deals with BUB1. To be noted: concentration: 1 μM, replicates: in singlicate; n = 1.
The test system of another test is CAMK1B. To be noted: concentration: 1 μM, replicates: in singlicate; n = 1.
The next test relates to CAMK1D. To be noted: concentration: 1 μM, replicates: in singlicate; n = 1.
Another test deals with CAMK1G. The conditions noted are these: concentration: 1 μM, replicates: in singlicate; n = 1.
The subject of another test is CAMK1. To be noted: concentration: 1 μM, replicates: in singlicate; n = 1.
A further test relates to CAMK2A. To be noted: concentration: 1 μM, replicates: in singlicate; n = 1.
Another test relates to CAMK2B. The conditions noted are these: concentration: 1 μM, replicates: in singlicate; n = 1.
The subject of another test is CAMK2D. The conditions noted are these: concentration: 1 μM, replicates: in singlicate; n = 1.
The subject of a further test is CAMK2G. The conditions noted are these: concentration: 1 μM, replicates: in singlicate; n = 1.
For another test, the system named is CAMK4. To be noted: concentration: 1 μM, replicates: in singlicate; n = 1.
The next test relates to CAMKK1. The conditions noted are these: concentration: 1 μM, replicates: in singlicate; n = 1.
In another test the test system is CAMKK2. The conditions noted are these: concentration: 1 μM, replicates: in singlicate; n = 1.
Another test relates to CASK. The conditions noted are these: concentration: 1 μM, replicates: in singlicate; n = 1.
For a further test, the system named is T1, CDC2L1.
T1 construct: gene CDK11B
To be noted: concentration: 1 μM, replicates: in singlicate; n = 1.

The test system of another test is CDC2L2. To be noted: concentration: 1 μM, replicates: in singlicate; n = 1.
For a further test, the system named is T2, CDC2L5.
T2 construct: gene CDK13
The conditions noted are these: n = 1.

A further test concerns T3, CDK11.
T3 construct: gene CDK19
To be noted: concentration: 1 μM, replicates: in singlicate; n = 1.

A further test concerns CDK2. The conditions noted are these: concentration: 1 μM, replicates: in singlicate; n = 1.
The subject of the next test is CDK3. To be noted: concentration: 1 μM, replicates: in singlicate; n = 1.
For another test, the system named is CDK4-cyclinD1. The conditions noted are these: n = 1.
Where [1] appears, read: concentration: 1 μM, replicates: in singlicate.

Structures are written as SMILES. Like-named read-outs stand apart in the source and are kept apart here.
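Also: KINOMEscan kinase panel screen.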

For the molecule `O=C(NCCNc1ccnc(Nc2ccc(F)cc2)n1)Nc1ccccc1F` [GSK1379880], the “%Inh” value is 31% with BUB1; 0% with CAMK1B; 0% in the test on CAMK1D; 0% in the test on CAMK1G; 0% with CAMK1; 0% in the test with CAMK2A. Besides, the “%Inh” value with CAMK2B, in the test on CAMK2D, in the test with CAMK2G, in the test on CAMK4, with CAMKK1 and in the test with CAMKK2 was 0% in each case. Also, the “%Inh” value turned out to be 1% with CASK; 0% in the test on CDC2L1; 9% in the test with CDC2L2; 0% in the test on CDC2L5 (setting [1]); 0% in the test with CDK11; 0% in the test with CDK2. The “%Inh” value is 20% with CDK3 and 0% in the test on CDK4-cyclinD1 (setting [1]).
Take `Cc1cn2c(=O)cc(N3CCOCC3)nc2n1Cc1cccc(Cl)c1Cl` [GSK2334006]: the “%Inh” value was found to be 4% in the test on BUB1; 40% with CAMK1B; 14% in the test with CAMK1D; 30% with CAMK1G; 12% in the test with CAMK1; 0% in the test on CAMK2A. Besides, the “%Inh” value is 0% with CAMK2B; 10% in the test on CAMK2D; 32% with CAMK2G; 0% in the test on CAMK4; 30% with CAMKK1; 32% with CAMKK2. Further, the “%Inh” value came out at 20% in the test on CASK; 0% in the test on CDC2L1; 6% with CDC2L2; 0% in the test with CDC2L5 (setting [1]); 11% with CDK11; 17% in the test on CDK2. The “%Inh” value in the test on CDK3 was 25%; with CDK4-cyclinD1 (setting [1]), 0%.
For the molecule `c1ccc(-c2cc(-c3c[nH]nc3-c3ccccn3)ccn2)cc1` [GW576604], the “%Inh” value in the test on BUB1 amounted to 34%; in the test on CAMK1B it was 10%; with CAMK1D, 14%; with CAMK1G, 0%; with CAMK1, 14%; in the test on CAMK2A, 0%. Also, the “%Inh” value in the test on CAMK2B was found to be 0%; in the test with CAMK2D, 10%; in the test on CAMK2G, 30%; in the test with CAMK4, 0%; in the test with CAMKK1, 5%; with CAMKK2, 24%. Moreover, the “%Inh” value stood at 0% in the test with CASK; 0% in the test with CDC2L1; 16% in the test with CDC2L2; 0% in the test on CDC2L5 (setting [1]); 11% with CDK11; 13% in the test with CDK2. Also, the “%Inh” value in the test on CDK3 and in the test on CDK4-cyclinD1 (setting [1]) was 0% each time.
With `COc1cc2c(cc1OCCN1CCN(C)CC1)ncc1c3ccc(C#N)cc3[nH]c21`, the “%Inh” value was 100% in the test with BUB1; 19% in the test with CAMK1B; 44% with CAMK1D; 16% with CAMK1G; 0% with CAMK1; 93.5% in the test with CAMK2A. In addition, the “%Inh” value in the test on CAMK2B was determined as 70%; with CAMK2D it was 92.6%; with CAMK2G, 86%; in the test on CAMK4, 0%; in the test on CAMKK1 it was 86%; in the test on CAMKK2, 70%. Moreover, the “%Inh” value is recorded as 8% with CASK; 7% in the test on CDC2L1; 7% with CDC2L2; 0% with CDC2L5 (setting [1]); 0% with CDK11; 2% with CDK2. Further, the “%Inh” value in the test on CDK3 and in the test on CDK4-cyclinD1 (setting [1]) was 0% each time.
On to `O=c1cc(N2CCOCC2)nc2n(Cc3cccc(Cl)c3Cl)c(C3CC3)nn12` [GSK2358994], for which the “%Inh” value amounted to 0% with BUB1; 0% in the test on CAMK1B; 0% in the test on CAMK1D; 5% with CAMK1G; 0% in the test with CAMK1; 25% with CAMK2A. Also, the “%Inh” value in the test on CAMK2B worked out at 10%; in the test with CAMK2D, 18%; in the test on CAMK2G it was 0%; with CAMK4, 5%; in the test on CAMKK1 it was 3%; in the test on CAMKK2, 8%. The “%Inh” value is reported as 26% in the test with CASK; 0% with CDC2L1; 0% with CDC2L2; 0% with CDC2L5 (1 µM); 0% in the test on CDK11; 0% with CDK2. Moreover, the “%Inh” value in the test on CDK3 came out at 5%; with CDK4-cyclinD1 (1 µM), 0%.
Regarding `COc1ccc(CNC(=O)NC2CCN(c3ccnc(Nc4ccc(OC)cc4)n3)C2)cc1` (stereo not shown) [GSK1379727], the “%Inh” value in the test with BUB1 turned out to be 56%; with CAMK1B, 47%; in the test with CAMK1D it was 21%; with CAMK1G, 0%; in the test on CAMK1, 18%; in the test with CAMK2A it was 0%. Moreover, the “%Inh” value is on record as 0% in the test on CAMK2B; 0% with CAMK2D; 8% in the test with CAMK2G; 0% in the test with CAMK4; 0% in the test with CAMKK1; 4% with CAMKK2. Moreover, the “%Inh” value with CASK is recorded as 16%; in the test with CDC2L1, 0%; in the test with CDC2L2, 8%; in the test with CDC2L5 (setting [1]), 0%; in the test with CDK11, 1%; with CDK2 it was 0%. In addition, the “%Inh” value with CDK3 was found to be 13%; in the test on CDK4-cyclinD1 (setting [1]), 18%.
`COc1cc2c(cc1OC[C@@H](O)CO)ncc1c3ccc(C#N)cc3[nH]c21`: the “%Inh” value came to 94.3% in the test with BUB1; 27% in the test with CAMK1B; 0% with CAMK1D; 0% with CAMK1G; 0% in the test with CAMK1; 89% with CAMK2A. Besides, the “%Inh” value in the test with CAMK2B worked out at 61%; with CAMK2D it was 84%; in the test with CAMK2G, 61%; with CAMK4, 0%; in the test with CAMKK1, 60%; with CAMKK2, 22%. For the same molecule, the “%Inh” value in the test on CASK was 0%; with CDC2L1, 0%; with CDC2L2, 0%; in the test on CDC2L5 (setting [1]), 0%; in the test on CDK11 it was 20%; in the test on CDK2 it was 0%. The results for the “%Inh” value in the test on CDK3 and in the test with CDK4-cyclinD1 (setting [1]) were 19% and 0%, respectively.
For `O=C1Cc2cc(Nc3nc(NCc4cccc(S(=O)(=O)C(F)(F)F)c4)ncc3C(F)(F)F)ccc2N1`, the “%Inh” value in the test on BUB1 was found to be 34%; in the test on CAMK1B, 11%; with CAMK1D, 0%; in the test on CAMK1G it was 2%; in the test on CAMK1 it was 0%; with CAMK2A, 0%. In addition, the “%Inh” value came out at 0% in the test on CAMK2B; 5% in the test on CAMK2D; 8% in the test with CAMK2G; 4% in the test with CAMK4; 9% with CAMKK1; 3% in the test on CAMKK2. Further, the “%Inh” value in the test on CASK is 0%; with CDC2L1 it was 9%; in the test with CDC2L2 it was 0%; with CDC2L5 (setting [1]), 12%; in the test with CDK11 it was 8%; in the test with CDK2, 0%. For the same molecule, the “%Inh” value in the test on CDK3 is on record as 0%; with CDK4-cyclinD1 (setting [1]), 5%.
As for `Cc1nnc(-c2ccc(C)c(-c3ccc(C(=O)Nc4ccc(NS(C)(=O)=O)cc4)cc3)c2)o1` [GW702865], the “%Inh” value with BUB1 is 35%; in the test with CAMK1B it was 10%; in the test on CAMK1D, 2%; in the test with CAMK1G it was 0%; with CAMK1, 4%; in the test with CAMK2A, 0%. Also, the “%Inh” value turned out to be 1% in the test on CAMK2B; 0% in the test on CAMK2D; 0% in the test with CAMK2G; 0% in the test on CAMK4; 0% in the test with CAMKK1; 0% in the test on CAMKK2. Further, the “%Inh” value is recorded as 23% in the test on CASK; 0% in the test with CDC2L1; 8% in the test on CDC2L2; 0% in the test on CDC2L5 (setting [1]); 0% in the test with CDK11; 0% in the test on CDK2. Moreover, the “%Inh” value in the test on CDK3 came to 1%; in the test on CDK4-cyclinD1 (setting [1]) it was 36%.
On to `Cc1c2ccc(N(C)c3ccnc(Nc4cccc(S(N)(=O)=O)c4)n3)cc2nn1Cc1ccccc1.Cl.Cl` [GW787226], for which the “%Inh” value in the test on BUB1 turned out to be 0%; in the test on CAMK1B it was 0%; in the test on CAMK1D, 0%; in the test on CAMK1G, 11%; in the test with CAMK1 it was 2%; in the test on CAMK2A, 0%. In addition, the “%Inh” value was 0% in the test on CAMK2B; 0% in the test on CAMK2D; 0% in the test with CAMK2G; 16% with CAMK4; 0% in the test on CAMKK1; 0% in the test on CAMKK2. Further, the “%Inh” value with CASK was determined as 9%; with CDC2L1, 66%; in the test on CDC2L2, 76%; with CDC2L5 (setting [1]), 0%; in the test with CDK11, 9%; in the test on CDK2, 0%. The “%Inh” value with CDK3 worked out at 3%; with CDK4-cyclinD1 (setting [1]), 0%.
Turning to `NCC(NC(=O)c1cc(-c2cn[nH]c2)c(-c2ccnc3[nH]ccc23)s1)c1ccccc1.O=C(O)C(F)(F)F.O=C(O)C(F)(F)F` (stereo not shown) [GSK1325775], the “%Inh” value in the test on BUB1 amounted to 94.6%; with CAMK1B, 49%; with CAMK1D it was 50%; with CAMK1G, 33%; in the test with CAMK1 it was 41%; with CAMK2A, 0%. Further, the “%Inh” value stood at 12% with CAMK2B; 35% with CAMK2D; 30% with CAMK2G; 0% in the test with CAMK4; 76% in the test on CAMKK1; 67% with CAMKK2. Moreover, the “%Inh” value with CASK was determined as 23%; with CDC2L1, 0%; with CDC2L2 it was 11%; in the test on CDC2L5 (setting [1]), 32%; with CDK11, 34%; in the test on CDK2 it was 0%. The “%Inh” value in the test on CDK3 is 0%; in the test with CDK4-cyclinD1 (setting [1]) it was 48%.
